From PubChem BioAssay AID1159580 (chemical genetic matrix, 2015)
“And” between values parts separate entries of the source, which are not always exact repeats. Identical values can stand only once. About 2,000 (36%) of roughly 5,500 compounds were called active. Inconclusive results (about 18%) are left out. Rule as the data show it: active = normalized growth mostly below about 0.91 (no sharp cut-off); inconclusive = no clear call, values can overlap the other calls; inactive = mostly above about 0.92. Some of the results follow.

Experiment: chemical genetic growth profiling, strain panel (AID 1159580);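 also: tested at 20 µM; growth read once vehicle control cultures reached saturation at 30 °C; 1 = growth at the plate median or of vehicle wells; lower values mean less growth of the strain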
Details: S. cerevisiae deletion strains, growth OD

Measured: normalized growth

CCn1cc(C(=O)O)c(=O)c2cc(F)c(N3CCNC(C)C3)c(F)c21 (centres undefined)
inactive: locus YAL013W, strain DEP1, hits give low values 0.989 | locus YAL021C, strain ccr4, hits give low values 0.957 | locus YAL026C, strain drs2, hits give low values 0.974 | locus YAL030W, strain snc1, hits give low values 0.988 | locus YAL040C, strain CLN3, hits give low values 0.984 | locus YBL061C, strain skt5, hits give low values 0.962 | locus YBR009C, strain hhf1, hits give low values 1.01 | locus YBR021W, strain FUR4, hits give low values 0.982 | locus YBR023C, strain chs3, hits give low values 0.986 | locus YBR171W, strain sec66, hits give low values 0.975 | locus YBR229C, strain ROT2, hits give low values 1 | locus YBR231C, strain swc5, hits give low values 0.997 | locus YBR279W, strain paf1, hits give low values 0.975 | locus YCL011C, strain gbp2, hits give low values 0.971 | locus YCL016C, strain dcc1, hits give low values 0.958 | locus YCL029C, strain bik1, hits give low values 0.979 | locus YCL061C, strain MRC1 (second series), hits give low values 0.997 | locus YCL061C, strain MRC1, hits give low values 0.993 | locus YCL069W, strain vba3, hits give low values 0.975 | locus YCR088W, strain abp1, hits give low values 0.964 | locus YDL005C, strain med2, hits give low values 0.97 | locus YDL035C, strain GPR1, hits give low values 0.978 | locus YDL040C, strain nat1, hits give low values 0.981 | locus YDL074C, strain BRE1, hits give low values 1.02 | locus YDL101C, strain DUN1, hits give low values 0.995 | locus YDL134C, strain PPH21, hits give low values 0.985 | locus YDL185W, strain tfp1, hits give low values 0.963 | locus YDL192W, strain arf1, hits give low values 0.992 | locus YDR001C, strain nth1, hits give low values 0.974 | locus YDR069C, strain doa4, hits give low values 0.989 | locus YDR101C, strain arx1, hits give low values 0.988 | locus YDR137W, strain rgp1, hits give low values 0.949 | locus YDR150W, strain NUM1, hits give low values 0.996 | locus YDR159W, strain sac3, hits give low values 0.949 | locus YDR162C, strain NBP2, hits give low values 0.98 | locus YDR195W, strain ref2 0.997 | locus YDR297W, strain sur2, hits give low values 0.978 | locus YDR318W, strain mcm21, hits give low values 0.976 | locus YDR334W, strain swr1, hits give low values 0.975 | locus YDR335W, strain msn5, hits give low values 0.968 | locus YDR363W, strain ESC2, hits give low values 1.01 | locus YDR388W, hits give low values 0.995 | locus YDR392W, strain spt3, hits give low values 0.842 | locus YDR502C, strain sam2, hits give low values 0.986 | locus YEL003W, strain gim4, hits give low values 0.982 | locus YEL037C, strain rad23, hits give low values 0.974 | locus YEL061C, strain CIN8 (second series), hits give low values 0.975 | locus YEL061C, strain CIN8, hits give low values 1.01 | locus YER002W, strain NOP16, hits give low values 0.987 | locus YER015W, strain faa2, hits give low values 0.988 | locus YER016W, strain bim1, hits give low values 0.948 | locus YER110C, hits give low values 0.984 | locus YER111C, strain swi4, hits give low values 0.964 | locus YER155C, strain BEM2 (second series), hits give low values 0.945 | locus YER155C, strain BEM2, hits give low values 0.993 | locus YER167W, strain BCK2, hits give low values 0.971 | locus YFR010W, strain ubp6, hits give low values 1 | locus YGL078C, strain dbp3, hits give low values 0.988 | locus YGL086W, strain mad1, hits give low values 0.995 | locus YGL167C, strain pmr1, hits give low values 0.98 | locus YGL173C, strain kem1, hits give low values 0.993 | locus YGL227W, strain vid30, hits give low values 0.981 | locus YGL240W, strain doc1, hits give low values 1.01 | locus YGL248W, strain PDE1, hits give low values 1.01 | locus YGL253W, strain hxk2, hits give low values 0.98 | locus YGR078C, strain PAC10, hits give low values 1.04 and 1.02 | locus YGR135W, strain pre9, hits give low values 0.953 | locus YGR252W, strain gcn5, hits give low values 0.991 | locus YHR013C, strain ard1, hits give low values 0.984 | locus YHR027C, strain rpn1, hits give low values 1 | locus YHR030C, strain SLT2, hits give low values 0.988 and 1.03 | locus YHR079C, strain IRE1 (second series), hits give low values 0.985 | locus YHR079C, strain IRE1, hits give low values 1.06 | locus YHR094C, strain hxt1, hits give low values 0.993 | locus YHR129C, strain ARP1, hits give low values 0.991 | locus YHR142W, strain chs7, hits give low values 0.948 | locus YHR200W, strain rpn10, hits give low values 0.982 | locus YIL066C, strain RNR3, hits give low values 1.01 | locus YIL073C, strain SPO22, hits give low values 0.867 | locus YIL125W, strain kgd1, hits give low values 0.998 | locus YIR030C, strain dcg1, hits give low values 0.98 | locus YJL092W, strain hpr5, hits give low values 0.99 | locus YJL095W, strain BCK1 (second series), hits give low values 0.968 | locus YJL095W, strain BCK1, hits give low values 1.03 and 1.01 | locus YJL115W, strain asf1, hits give low values 0.967 | locus YJL129C, strain trk1, hits give low values 0.931 | locus YJL134W, strain LCB3, hits give low values 0.987 | locus YJL154C, strain vps35, hits give low values 0.967 | locus YJL164C, strain tpk1, hits give low values 0.975 | locus YJL166W, strain qcr8, hits give low values 0.998 | locus YJL168C, strain set2, hits give low values 0.999 | locus YJL187C, strain SWE1 (second series), hits give low values 1.02 | locus YJR043C, strain POL32, hits give low values 1.01 | locus YJR066W, strain TOR1, hits give low values 0.956
